Test results published in PubChem BioAssay.
The source made the active and inactive calls. Unless noted, no rule for the calls is given here.

Tests used:
[1] = tested on: Wnt5a (protein binding on small-molecule microarray); experiment: small molecules binding Wnt5a protein – biophysical, small-molecule microarray, 635/667 nm fluorescence, primary screen (AID 1142); conditions: 635 nm fluorescence, higher = more signal;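 also: fluorescence read at 667 nm with signal to noise per printed feature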
[2] = ATP-based viability of Huh7 replicon cells – cell-based, CellTiter-Glo luminescence, basal, 48 h, cytotoxicity control for HCV replication inhibitor project, primary screen (AID 1143); conditions: higher = more signal, called active from +8 up or from −8 down;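 also: Huh7 hepatoma cells carrying a hepatitis C replication reporter with no stimulus; test concentration not given here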
[3] = Pseudomonas biofilm growth suppression – PAO1 strain, BacTiter-Glo luminescence, LB-PBS, primary screen (AID 1144); conditions: P. aeruginosa PAO1 biofilm, 12 h, higher = more signal
[4] = basal CRE-LacZ reporter activity in PC12 – cell-based, unstimulated, primary screen (AID 1145); conditions: no forskolin, luminescence, 4.5 h, higher = more signal, called active from +8 up or from −8 down
[5] = forskolin-driven CRE-LacZ activity in PC12 – cell-based, CRE-LacZ reporter, forskolin-stimulated, primary screen (AID 1146); conditions: luminescence, 4.5 h, higher = more signal, called active from +8 up or from −8 down;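 also: PC12 cells with 6xCRE LacZ reporter stimulated by forskolin 10 µM; beta-galactosidase reporter signal reflecting CREB driven transcription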
[6] = target: Streptavidin (Streptomyces avidinii) (UniProt P22629); experiment: compounds binding control protein streptavidin – biophysical, small-molecule microarray, 635/667 nm fluorescence, artefact control for SMM compound annotation, primary screen (AID 1147); conditions: higher = more signal;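 also: signal reflects streptavidin binding to arrayed compounds as a control protein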
Chain of Streptavidin (Streptomyces avidinii) (P22629 whole entry, looked up): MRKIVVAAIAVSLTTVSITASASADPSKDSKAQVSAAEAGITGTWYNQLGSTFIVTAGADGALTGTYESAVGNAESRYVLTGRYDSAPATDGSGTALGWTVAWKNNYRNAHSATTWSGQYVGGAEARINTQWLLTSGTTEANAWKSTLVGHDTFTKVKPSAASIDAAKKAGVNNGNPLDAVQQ

[7] = probe aInhba binding on compound microarray – biochemical, small-molecule microarray, 635/667 nm fluorescence, primary screen (AID 1148); conditions: higher = more signal;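 also: score merges 667nm spot fluorescence with signal-to-noise for antibody binding to printed compounds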
Torsin-1A (Homo sapiens) [8] = target: Torsin-1A (Homo sapiens) (UniProt O14656); experiment: TOR1A wild-type binding on microarray – cell lysate, small-molecule microarray, lysate, 635/667 nm, primary screen (AID 1149); conditions: COS7 hTOR1A-WT lysate, 635 nm fluorescence, higher = more signal
Chain of Torsin-1A (Homo sapiens) (O14656 whole entry, looked up): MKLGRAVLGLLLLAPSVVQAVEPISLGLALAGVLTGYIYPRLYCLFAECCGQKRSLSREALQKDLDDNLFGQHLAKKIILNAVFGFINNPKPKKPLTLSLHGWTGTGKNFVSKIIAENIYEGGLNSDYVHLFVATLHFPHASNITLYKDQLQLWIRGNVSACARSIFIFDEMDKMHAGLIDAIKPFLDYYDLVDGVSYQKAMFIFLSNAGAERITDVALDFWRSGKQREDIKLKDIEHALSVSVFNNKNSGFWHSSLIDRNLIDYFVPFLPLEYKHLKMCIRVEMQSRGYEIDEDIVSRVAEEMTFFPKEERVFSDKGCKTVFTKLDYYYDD

Torsin-1A (Homo sapiens) [9] = target: Torsin-1A (Homo sapiens) (UniProt O14656); experiment: torsin A mutant lysate binding on microarrays – cell lysate, small-molecule microarray, COS7 lysate, 635/667 nm fluorescence, primary screen (AID 1150); conditions: COS7 hTOR1A mutant lysate, 635 nm fluorescence, higher = more signal;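 also: score pools 667 nm emission and signal to noise measuring lysate protein binding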
[10] = tested on: Sonic hedgehog protein (Shh); experiment: Sonic hedgehog microarray binding compounds – biochemical, small-molecule microarray, 635/667 nm fluorescence, primary screen (AID 1151); conditions: 635 nm fluorescence, higher = more signal;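 also: Shh protein binding to compounds spotted on small-molecule microarray slides; score combines spot fluorescence intensity with signal-to-noise across triplicate slides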
[11] = optical density shifts of acrAB sulA E. coli – strain DRC41, OD650, 48 h, E. coli filamentation inducer project, primary screen (AID 1152); conditions: higher = more signal, called active from +8 up or from −8 down;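 also: E. coli MC1000 strain DRC41 lacking acrAB efflux pump and sulA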
[12] = probe aLefty1 binding on compound microarray – biochemical, small-molecule microarray, 635/667 nm fluorescence, primary screen (AID 1153); conditions: higher = more signal;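 also: score merges spot fluorescence with signal-to-noise ratio from the scanned slide images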
[13] = plasmodial surface anion channel blockers, osmotic lysis – cell-based, P. falciparum Indochina, OD700, 1 h, primary screen (AID 1154); conditions: P. falciparum Indochina infected RBC osmotic lysis, higher = more signal, called active from +8 up or from −8 down
[14] = plasmodial surface anion channel blockers, osmotic lysis – cell-based, P. falciparum Indochina, OD700, 2 h, primary screen (AID 1155);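 also: lysis reports solute entry through the parasite surface anion channel PSAC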; conditions: P. falciparum Indochina infected erythrocytes, higher = more signal, called active from +8 up or from −8 down
[15] = changes in parasitized red cell lysis, either direction – P. falciparum Indochina, OD700, 3 h, PSAC antagonist project, primary screen (AID 1156); conditions: P. falciparum-infected erythrocytes, osmotic lysis, higher = more signal, called active from +8 up or from −8 down
[16] = plasmodial surface anion channel blockers, osmotic lysis – cell-based, P. falciparum Indochina, OD700, 18 h, primary screen (AID 1157); conditions: P. falciparum Indochina infected erythrocytes, osmotic lysis OD700, 18 h; higher = more signal, called active from +8 up or from −8 down
[17] = S6 kinase pathway phospho-S6 level changes – cell-based, A549, cytoblot, luminescence, serum-stimulated, primary screen (AID 1158); conditions: 5 h, higher = more signal;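 also: serum-stimulated A549 lung adenocarcinoma cells; signal is phosphorylated S6 detected by cytoblot immunostaining with HRP secondary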
[18] = target: NADPH oxidase 2 (Homo sapiens) (UniProt P04839); experiment: compounds shifting NOX2 Amplex Red fluorescence – cell-based, HEK293-NOX2, PMA-stimulated, NOX inhibitor project, primary screen (AID 1159); conditions: 45 min, higher = more signal, called active from +8 up or from −8 down; also: test concentration not given here
Chain of NADPH oxidase 2 (Homo sapiens) (P04839 whole entry, looked up): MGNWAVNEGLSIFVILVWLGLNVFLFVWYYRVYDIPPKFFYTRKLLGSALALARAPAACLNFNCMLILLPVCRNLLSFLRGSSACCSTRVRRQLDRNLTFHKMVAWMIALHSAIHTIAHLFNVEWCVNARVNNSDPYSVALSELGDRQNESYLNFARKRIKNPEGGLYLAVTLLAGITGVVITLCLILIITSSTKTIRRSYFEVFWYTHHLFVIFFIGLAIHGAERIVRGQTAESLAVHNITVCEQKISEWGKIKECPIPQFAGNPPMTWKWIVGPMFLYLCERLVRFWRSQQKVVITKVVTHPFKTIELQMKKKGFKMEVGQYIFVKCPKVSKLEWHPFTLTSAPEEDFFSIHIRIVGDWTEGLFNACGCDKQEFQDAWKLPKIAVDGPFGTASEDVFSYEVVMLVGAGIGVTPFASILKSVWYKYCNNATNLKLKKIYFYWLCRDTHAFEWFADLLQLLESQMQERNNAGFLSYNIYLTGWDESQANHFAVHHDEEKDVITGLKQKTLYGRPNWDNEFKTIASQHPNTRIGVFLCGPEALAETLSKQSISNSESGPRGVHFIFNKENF

[19] = target: NADPH oxidase 4 (Homo sapiens) (UniProt Q9NPH5); experiment: compounds shifting NOX4 Amplex Red fluorescence – cell-based, HEK293-NOX4, tetracycline-induced, NOX inhibitor project, primary screen (AID 1160); conditions: HEK293-NOX4, Amplex Red H2O2 fluorescence, 45 min; higher = more signal, called active from +8 up or from −8 down
Chain of NADPH oxidase 4 (Homo sapiens) (Q9NPH5 whole entry, looked up): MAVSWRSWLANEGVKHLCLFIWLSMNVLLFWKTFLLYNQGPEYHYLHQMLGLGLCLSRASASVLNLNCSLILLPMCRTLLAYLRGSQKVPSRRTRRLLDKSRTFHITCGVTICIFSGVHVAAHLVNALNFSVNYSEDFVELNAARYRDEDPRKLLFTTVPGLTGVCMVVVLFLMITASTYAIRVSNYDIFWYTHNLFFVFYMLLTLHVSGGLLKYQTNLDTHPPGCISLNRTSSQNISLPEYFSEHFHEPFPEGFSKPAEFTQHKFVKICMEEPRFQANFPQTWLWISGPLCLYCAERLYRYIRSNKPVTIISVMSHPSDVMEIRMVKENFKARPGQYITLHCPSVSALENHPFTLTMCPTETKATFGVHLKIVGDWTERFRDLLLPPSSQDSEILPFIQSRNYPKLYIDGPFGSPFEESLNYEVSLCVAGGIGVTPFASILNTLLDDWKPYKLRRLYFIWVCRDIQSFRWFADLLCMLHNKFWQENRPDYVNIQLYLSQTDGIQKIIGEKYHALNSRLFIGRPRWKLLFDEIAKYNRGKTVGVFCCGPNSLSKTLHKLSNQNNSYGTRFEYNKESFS

[20] = target: NADPH oxidase 5 (Homo sapiens) (UniProt Q96PH1); experiment: compounds shifting NOX5 Amplex Red fluorescence – cell-based, HEK293-NOX5, NOX inhibitor project, primary screen (AID 1161); conditions: HEK293-NOX5, ionomycin, 45 min, higher = more signal
Chain of NADPH oxidase 5 (Homo sapiens) (Q96PH1 whole entry, looked up): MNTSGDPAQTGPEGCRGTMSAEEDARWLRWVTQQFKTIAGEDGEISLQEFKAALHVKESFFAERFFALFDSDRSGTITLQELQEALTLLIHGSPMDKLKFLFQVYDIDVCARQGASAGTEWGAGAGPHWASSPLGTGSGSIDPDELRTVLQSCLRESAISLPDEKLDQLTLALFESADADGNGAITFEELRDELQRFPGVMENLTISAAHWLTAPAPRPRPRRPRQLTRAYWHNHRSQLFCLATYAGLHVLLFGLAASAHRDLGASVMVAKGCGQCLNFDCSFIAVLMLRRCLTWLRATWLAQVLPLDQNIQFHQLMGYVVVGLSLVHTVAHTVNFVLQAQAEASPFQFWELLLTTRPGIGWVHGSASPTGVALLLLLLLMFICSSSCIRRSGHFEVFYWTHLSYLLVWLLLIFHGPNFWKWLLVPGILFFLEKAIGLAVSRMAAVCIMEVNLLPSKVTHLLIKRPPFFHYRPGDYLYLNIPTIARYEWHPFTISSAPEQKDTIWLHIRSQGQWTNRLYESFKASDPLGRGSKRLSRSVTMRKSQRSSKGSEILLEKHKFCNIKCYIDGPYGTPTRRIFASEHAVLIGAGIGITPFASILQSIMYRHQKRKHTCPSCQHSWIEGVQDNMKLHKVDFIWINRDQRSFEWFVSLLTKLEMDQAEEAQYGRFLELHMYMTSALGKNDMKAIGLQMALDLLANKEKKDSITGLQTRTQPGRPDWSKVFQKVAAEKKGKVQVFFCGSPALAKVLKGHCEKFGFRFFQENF

| SMILES | composite z-score [1] | z-score [2] | z-score [3] | z-score [4] | z-score [5] | composite z-score [6] | composite z-score [7] | composite z-score (Torsin-1A (Homo sapiens) [8]) | composite z-score (Torsin-1A (Homo sapiens) [9]) | composite z-score [10] | z-score [11] | composite z-score [12] | z-score [13] | z-score [14] | z-score [15] | z-score [16] | z-score [17] | z-score [18] | z-score [19] | z-score [20] |
| --- | --- | --- | --- | --- | --- | --- | --- | --- | --- | --- | --- | --- | --- | --- | --- | --- | --- | --- | --- | --- |
| COC(=O)C(CC#Cc1ccc2c(c1)[C@]1(C(=O)N2)[C@H](c2ccccc2OCCO)N2[C@H](c3ccccc3)[C@H](c3ccccc3)OC(=O)[C@H]2[C@@H]1C(=O)N1CCc2cc(OC)c(OC)cc2C1)C(=O)OC | 0.237 | -3.09 (inactive) | -0.888 (inactive) | -0.0515 (inactive) | 0.509 (inactive) | 1.11 | -0.138 | 0.757 | 0.674 | 1.82 | 0.447 (inactive) | 0.0215 | 3.28 (inactive) | 2.24 (inactive) | 2.54 (inactive) | 1.25 (inactive) | -0.033 | 1.74 (inactive) | 1.52 (inactive) | 1.73 |
| COc1ccc(NN2C(C(O)c3ccc(I)cc3)C=CC3C(=O)N(C4CCCCC4)C(=O)C32)cc1 (stereo not given) | 0.404 | -1.7 (inactive) | -2.03 (inactive) | 0.435 (inactive) | -0.469 (inactive) | 1.34 | 0.253 | 0.237 | 0.51 | 1.3 | -0.111 (inactive) | 0.425 | 3.84 (inactive) | 1.16 (inactive) | -0.0985 (inactive) | 0.706 (inactive) | -0.569 | 0.0194 (inactive) | -0.672 (inactive) | -1.16 |
| C=CCN1C(=O)[C@]2(O[C@H](CCn3cc([C@H](O)c4ccccc4)nn3)[C@@H]([Si](C)(C)c3ccc(OC)cc3)[C@@H]2C)c2cc(NC(=O)c3ccc(OC)cc3)ccc21 | 0.0292 | -3.84 (inactive) | -1.5 (inactive) | 1.05 (inactive) | -1.54 (inactive) | -0.0759 | 0.117 | -0.68 | 0.0247 | 1.36 | 0.294 (inactive) | 0.179 | 5.48 (inactive) | 2.21 (inactive) | 2.59 (inactive) | 1.18 (inactive) | -0.0732 | 0.51 (inactive) | 0.564 (inactive) | -0.0881 |
| CC[C@@H]1C=C(C(=O)O)[C@H](c2ccc(OC)cc2)N1S(=O)(=O)c1ccc(C)cc1 | 0.0237 | -1.09 (inactive) | 1.01 (inactive) | 0.0798 (inactive) | 0.0935 (inactive) | 0.114 | -0.016 | -0.579 | 0.316 | -0.236 | -1.46 (inactive) | -0.0449 | 0.785 (inactive) | 0.453 (inactive) | -0.51 (inactive) | 0.437 (inactive) | -0.458 | 0.339 (inactive) | -0.517 (inactive) | -0.215 |
| CC(C)[Si](C#CCCc1ccccc1)(O[C@H](c1ccccc1)c1cn(Cc2ccccc2)nn1)C(C)C | 0.21 | -1.12 (inactive) | -0.778 (inactive) | -0.0989 (inactive) | -0.105 (inactive) | 1.61 | -0.179 | 0.5 | 0.484 | 0.814 | 1.09 (inactive) | 0.188 | 1.36 (inactive) | 0.308 (inactive) | -0.329 (inactive) | 0.53 (inactive) | 0.534 | -0.967 (inactive) | -0.899 (inactive) | -3.17 |
| CC1=C([C@H](O)CCc2ccccc2)[C@H](CO)n2c(=O)n(-c3ccccc3)c(=O)n2C1 | -0.0682 | -1.13 (inactive) | -1.21 (inactive) | 0.399 (inactive) | 0.0978 (inactive) | -0.141 | -0.202 | 0.217 | -0.485 | 0.359 | 2.91 (inactive) | -0.06 | 1.44 (inactive) | -0.657 (inactive) | -0.237 (inactive) | -1.48 (inactive) | 1.77 | -0.53 (inactive) | -0.429 (inactive) | 0.218 |
| CC1CC/C=C\[C@H]2OC34C=CCN(CCN5CCOCC5)C(=O)[C@H]3N(CCCO)C(=O)[C@@H]4C2C(=O)O1 (stereo not given in full) | -0.239 | 0.0123 (inactive) | 1.13 (inactive) | -0.887 (inactive) | -0.0703 (inactive) | -0.601 | -0.154 | -0.0243 | 0.0876 | 0.624 | -0.576 (inactive) | -0.0518 | 0.811 (inactive) | 0.354 (inactive) | -0.513 (inactive) | 0.136 (inactive) | 1.38 | 0.638 (inactive) | -1.71 (inactive) | 0.947 |
| CC(=O)c1ccc(C(O)C2C=CC3C(=O)N(c4ccccc4)C(=O)C3N2Nc2ccc(C(C)C)cc2)cc1 (stereo not given) | 0.0129 | -1.16 (inactive) | -0.853 (inactive) | 1.4 (inactive) | -0.17 (inactive) | 1.43 | 0.361 | -0.127 | 0.135 | 0.295 | -1.08 (inactive) | 0.281 | 12.7 (active) | 3.03 (inactive) | 1.42 (inactive) | 1.47 (inactive) | -0.617 | -1.6 (inactive) | -1.6 (inactive) | -2.08 |
| COC(=O)[C@@]1(Cc2ccccc2)[C@H]2c3cc(C(=O)N4CCCC4)n(Cc4ccc(OC)c(OC)c4)c3C[C@H]2CN1C(=O)c1ccccc1 | 0.56 | -1.99 (inactive) | 0.388 (inactive) | 0.39 (inactive) | 0.208 (inactive) | 0.782 | 0.715 | 0.279 | 1.18 | -0.121 | -1.08 (inactive) | 0.347 | 1.76 (inactive) | 0.41 (inactive) | 2.24 (inactive) | 0.861 (inactive) | -0.321 | 0.136 (inactive) | 0.104 (inactive) | -3.31 |
